Laboratory results as given in PubChem BioAssay (NCI).
The panel holds about 79,000 compounds, 15% with a hit somewhere; the sample as a whole holds those more often. Active and inactive are the calls of the source. Cut-off read from the data, not from the text of the source: active = growth inhibition above about 70%; inactive = the rest.

Columns and labels:
[1] = NCI Yeast Anticancer Drug Screen. Data for the rad50 strain (AID 155);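 note: 0% = growth of vehicle-only cultures of the same strain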; conditions: S. cerevisiae rad50 strain growth inhibition, stronger effect = higher value
Outline: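 Growth of the mutant yeast was measured after compound exposure and referenced to vehicle-treated cultures.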

[2] = NCI Yeast Anticancer Drug Screen. Data for the mec2-1 strain (AID 157); conditions: S. cerevisiae mec2-1 strain, stronger effect = higher value
Outline: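 Growth inhibition is read against vehicle-treated controls after compound exposure of the mec2-1 yeast strain, which is defective in DNA damage repair or cell cycle control.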

[3] = NCI Yeast Anticancer Drug Screen. Data for the sgs1 mgt1 strain (AID 161);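 note: 0% = growth of cultures given vehicle only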; conditions: S. cerevisiae sgs1 mgt1 strain, stronger effect = higher value
Outline: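 Compounds are added to genetically altered yeast, and growth is compared with cultures given vehicle alone to give percent inhibition.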

[4] = NCI Yeast Anticancer Drug Screen. Data for the cln2 rad14 strain (AID 165);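 note: 0% = growth equal to vehicle treated cultures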; conditions: S. cerevisiae cln2 rad14 strain, stronger effect = higher value
Outline: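 Growth inhibition, relative to vehicle-treated controls, is the read-out. The test organism is a yeast strain with defined genetic alterations, cln2 rad14.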

[5] = NCI Yeast Anticancer Drug Screen. Data for the bub3 strain (AID 167); conditions: S. cerevisiae bub3 mutant strain, stronger effect = higher value
Outline: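 Whole-cell yeast assay. The mutant strain was incubated with compounds, and growth inhibition was determined by comparison with vehicle-treated cells.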

[6] = NCI Yeast Anticancer Drug Screen. Data for the mlh1 rad18 strain (AID 175); conditions: S. cerevisiae mlh1 rad18 strain growth inhibition, stronger effect = higher value
Outline: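 Cells of a genetically altered yeast strain, deficient in DNA damage repair, were treated with compound. Their growth was then compared with that of vehicle-treated cultures to give inhibition.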

[7] = at 5.0 µM (retest, dose inferred, filed as 0.5)
[8] = at 50.0 µM (retest, dose inferred, filed as 5.0)

Measured: growth inhibition

C[n+]1c(/C=C/c2cccc([N+](=O)[O-])c2)sc2ccccc21
inactive: [1]; [7] 10% | [2]; [7] 15% | [3]; [7] -1% | [4]; [7] 14% | [5]; [7] 7% | [6]; [7] 13%
active: [1]; [8] 97% | [1]; at 50.0 µM 97.6% | [2]; [8] 99% | [2]; at 50.0 µM 96.2% | [3]; [8] 98% | [3]; at 50.0 µM 97.9% | [4]; [8] 97% | [4]; at 50.0 µM 98.8% | [5]; [8] 97% | [5]; at 50.0 µM 96% | [6]; [8] 98% | [6]; at 50.0 µM 99.2%

O=C1O/C(=C(/Cl)c2c3ccccc3cc3ccccc23)c2ccccc21
inactive: [1]; [7] -22% | [2]; [7] -13% | [3]; [7] -15% | [4]; [7] -4% | [4]; at 50.0 µM 68.7% | [5]; [7] -25% | [6]; [7] 27%
active: [1]; [8] 95% | [1]; at 50.0 µM 81.1% | [2]; [8] 92% | [2]; at 50.0 µM 80.2% | [3]; [8] 96% | [3]; at 50.0 µM 82.3% | [4]; [8] 94% | [5]; [8] 95% | [5]; at 50.0 µM 84.5% | [6]; [8] 95% | [6]; at 50.0 µM 82.2%

Cc1ccc(NC(=S)N(CCC#N)C2CCCCC2)cc1C
inactive: [1]; [7] -12% | [1]; [8] -10% | [1]; at 50.0 µM 21.9% | [2]; [7] -22% | [2]; [8] -21% | [2]; at 50.0 µM -7.55% | [3]; [7] -6% | [3]; [8] 10% | [3]; at 50.0 µM 10.3% | [4]; [7] -2% | [4]; [8] 3% | [4]; at 50.0 µM 0.5% | [5]; [7] 7% | [5]; [8] 7% | [5]; at 50.0 µM 1.85% | [6]; [7] -27% | [6]; [8] -28% | [6]; at 50.0 µM 14.6%

Cc1ccccc1N=Nc1ccccc1
inactive: [1]; [7] 21% | [2]; [7] 17% | [3]; [7] 22% | [4]; [7] 12% | [5]; [7] 48% | [6]; [7] 39%
active: [1]; [8] 98% | [1]; at 50.0 µM 99.4% | [2]; [8] 99% | [2]; at 50.0 µM 99.4% | [3]; [8] 99% | [3]; at 50.0 µM 99.5% | [4]; [8] 98% | [4]; at 50.0 µM 99.3% | [5]; [8] 98% | [5]; at 50.0 µM 99.3% | [6]; [8] 98% | [6]; at 50.0 µM 99.4%

Cc1cc(NCCCN(C)C)c2cc3ccc4cccc5ccc(c2n1)c3c45
active: [1]; at 50.0 µM 95.2% | [2]; at 50.0 µM 90.4% | [3]; at 50.0 µM 94.8% | [5]; at 50.0 µM 94.5% | [6]; at 50.0 µM 97.3%
inactive: [1]; [7] 1% | [1]; [8] 54% | [2]; [7] -12% | [2]; [8] 23% | [3]; [7] -3% | [3]; [8] 47% | [4]; [7] -2% | [4]; [8] 25% | [4]; at 50.0 µM 63.8% | [5]; [7] -2% | [5]; [8] 20% | [6]; [7] -2% | [6]; [8] 58%

C/C(=N/Nc1ccc([N+](=O)[O-])cc1[N+](=O)[O-])C(=O)O
active: [1]; at 50.0 µM 95.3% | [3]; [8] 76% | [3]; at 50.0 µM 97.5% | [5]; [8] 72% | [5]; at 50.0 µM 98.5% | [6]; [8] 91% | [6]; at 50.0 µM 96.8%
inactive: [1]; [7] 11% | [1]; [8] 69% | [2]; [7] 2% | [2]; [8] 63% | [2]; at 50.0 µM 59.8% | [3]; [7] -1% | [4]; [7] -1% | [4]; [8] 21% | [4]; at 50.0 µM 13.2% | [5]; [7] -1% | [6]; [7] -2%

CCC(N)(CO)CO
active: [4]; at 50.0 µM 71.5%
inactive: [1]; [7] 7% | [1]; [8] 67% | [1]; at 50.0 µM 3.65% | [2]; [7] 5% | [2]; [8] 8% | [2]; at 50.0 µM 8.3% | [3]; [7] 2% | [3]; [8] 11% | [3]; at 50.0 µM 9.7% | [4]; [7] 5% | [4]; [8] 12% | [5]; [7] 3% | [5]; [8] 14% | [5]; at 50.0 µM 44.1% | [6]; [7] 2% | [6]; [8] 8% | [6]; at 50.0 µM -30.2%

O=C(O)c1nc2cc(C(F)(F)F)ccc2nc1Nc1ccc(Cl)c(Cl)c1
active: [1]; [8] 77% | [1]; at 50.0 µM 86% | [2]; [8] 90% | [2]; at 50.0 µM 80.3% | [4]; [8] 85% | [4]; at 50.0 µM 76.5% | [6]; [8] 87% | [6]; at 50.0 µM 79.1%
inactive: [1]; [7] 23% | [2]; [7] 19% | [3]; [7] -16% | [3]; [8] 52% | [3]; at 50.0 µM 48.8% | [4]; [7] -7% | [5]; [7] 16% | [5]; [8] 64% | [5]; at 50.0 µM 55.1% | [6]; [7] 19%

COc1ccc(C2N(Cc3ccc(Cl)cc3)CCN2Cc2ccc(Cl)cc2)cc1
inactive: [1]; [7] 9% | [1]; at 50.0 µM 46.6% | [2]; [7] 9% | [2]; [8] 59% | [2]; at 50.0 µM 32.2% | [3]; [7] 37% | [4]; [7] 21% | [4]; [8] 53% | [4]; at 50.0 µM 69.2% | [5]; [7] 34% | [5]; at 50.0 µM 25.9% | [6]; [7] 25% | [6]; at 50.0 µM 50.5%
active: [1]; [8] 70% | [3]; [8] 89% | [3]; at 50.0 µM 71.2% | [5]; [8] 91% | [6]; [8] 72%

CCCCC#CC(=O)OCCCCC
inactive: [1]; [7] -2% | [1]; [8] 0% | [1]; at 50.0 µM -18.9% | [2]; [7] 4% | [2]; [8] 1% | [2]; at 50.0 µM -3.1% | [3]; [7] 1% | [3]; [8] 3% | [3]; at 50.0 µM -13.4% | [4]; [7] -5% | [4]; [8] -2% | [4]; at 50.0 µM 25.1% | [5]; [7] 1% | [5]; [8] 3% | [5]; at 50.0 µM -14.6% | [6]; [7] -2% | [6]; [8] -4% | [6]; at 50.0 µM -16.4%
